Screening data as filed in PubChem BioAssay.
MITF TRPM1 HTS: activators of MITF-driven TRPM1 promoter reporter, primary screen, cell-based, SK-MEL-5, luciferase, single point; 300,000 tested, 0.75% active; activation, % at 12.5 µM; SK-MEL-5 TRPM1-promoter luciferase, 24 h; % of positive control, neutral wells = 0;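 active = mean activation of at least 80% with every replicate also reaching 80%; inconclusive = mean reaches 80% but some replicate falls short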;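 note: 0% = neutral control wells and 100% = parthenolide positive control wells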
esBAF inh: Bmi1 luciferase reporter increase in mESCs, primary screen, esBAF inhibitor project, mouse ES cells, Bmi1 luciferase knock-in, single point | 24 h; 100% = twice the neutral-well signal | reporter increase, % at 12.5 µM | 350,000 tested, 2% active; in the data active = activation above about 40%; inconclusive = no clear call, values can overlap the other calls;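 note: 0% = median of the plate's neutral control wells and 100% = double that signal; a rise in the Bmi1 reporter signal indicates esBAF inhibition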
Glyco luc inh: increase of ERlucT glycosylation luciferase signal, primary screen, N-linked glycosylation inhibitor project, D54 ERlucT cells, luminescence, set 2; reporter increase, % at 12.5 µM; AID 588692, 2011; D54 ERlucT glycosylation luciferase reporter, 24 h; percent of 100 nM tunicamycin response; 360,000 tested, 0.23% active;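 active = mean luciferase reporter signal, scaled so untreated is 0 and the glycosylation-blocking control 100, at or above a set limit in every replicate; inconclusive = mean reaches the limit but not every replicate does; inactive = mean below the limit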;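 note: luciferase carries N-glycosylation sites so blocking glycosylation raises the light; 0% = median of neutral control wells and 100% = median of 100 nM tunicamycin wells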
Wnt bcat act: Wnt/beta-catenin pathway activators, primary screen, cell-based, plate reader, single point; activation, % at 9.35 µM; Wnt/beta-catenin reporter cell assay, activator; AID 743398, 2014; 300,000 tested, 1.2% active; in the data active = activation above about 30%, passing the limit was not always enough; inconclusive = no clear call, values can overlap the other calls;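 note: 0% = neutral control wells and 100% = positive control wells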
Vif imaging: HIV Vif self-association inhibitors, primary screen, imaging, HEK293T, single point; inhibition, % at 7.49 µM; HEK293T cells, Vif self-association by quenched fluorescence, 24 h; AID 602346, 2012; 340,000 tested, 0.35% active; in the data active = inhibition above about 50%, passing the limit was not always enough; inconclusive = no clear call, values can overlap the other calls; inactive = below about 31%
PfHsp90 set2: growth inhibition of PfHsp90-expressing yeast, primary screen, antimalarial PfHsp90 inhibitor project, S. cerevisiae, BacTiter-Glo luminescence, single point, set 2; BacTiter-Glo ATP, 48 h; yeast lacking PDR1 and PDR3 efflux regulators; inhibition, % at 9.4 µM; 310,000 tested, 0.32% active;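 active = every replicate shows inhibition above about 80%, whatever the replicate mean, limit read from the data; inconclusive = mean inhibition reaches the set limit but some replicate falls short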;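 note: 0% = DMSO neutral controls and 100% = 20 µM radicicol positive controls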
esBAF Ring1 qPCR: Ring1 mRNA increase in mouse ESCs, confirmation, esBAF inhibitor project, cell-based, mouse ESC, RT-qPCR, cherry-pick. shares compounds with esBAF inh. mouse ESC E14, Ring1 mRNA RT-qPCR fold change. fold change at 33 µM. 550 tested, under 10 active. AID 743176, 2013;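 active = Ring1 gene expression raised more than 2-fold over untreated cells in both replicates at either tested dose; inconclusive = only one replicate above 2-fold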;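 note: Ring1 transcript normalised to actin housekeeping signal by TaqMan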
esBAF Fgf4 qPCR: Fgf4 mRNA decrease in mouse ESCs, confirmation, esBAF inhibitor project, cell-based, mouse ESC, RT-qPCR, cherry-pick; mouse ESC E14, Fgf4 mRNA qPCR fold change; stronger effect = lower value; Fgf4 expression fold change at 33 µM; 550 tested, 4% active; shares compounds with esBAF inh; AID 743177, 2013;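 active = Fgf4 expression under 0.8 fold of control in both repeat measurements at one or both tested doses; inconclusive = under 0.8 fold in just a single repeat measurement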;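 note: Fgf4 transcript normalised to actin in duplex TaqMan qPCR; cells exposed to compound for 24 h before lysis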
Bmi1 derepress: esBAF inhibition via Bmi1 de-repression, confirmation, cell-based, RT-qPCR, mouse ESC, single point, cherry-pick | shares compounds with esBAF inh | mouse ESE14 ES cells, Bmi1 mRNA qPCR fold; stronger effect = higher value | fold change at 33 µM | 550 tested, under 10 active | AID 743180, 2013;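 active = Bmi1 expression fold change above 6 at either tested concentration, seen in replicate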
A549 cytotox: A549 cell cytotoxicity, cytotoxicity control, plate reader, single point, cherry-pick; AID 743188, 2013; shares compounds with esBAF inh; 550 tested, under 10 active; cell viability change % (negative = cytotoxic), % at 25 µM, hits read low; call rule not given here
HepG2 tox SP: HepG2 cell cytotoxicity, cytotoxicity control, plate reader, single point, cherry-pick. 550 tested, 4% active. stronger effect = lower value. AID 743189, 2013. activity change, negative = inhibition, % at 25 µM. shares compounds with esBAF inh; in the data active = activity change below about -50%
HEK293 tox SP: HEK293 cell cytotoxicity, cytotoxicity control, plate reader, single point, cherry-pick; shares compounds with esBAF inh; activity change, negative = inhibition, % at 25 µM, hits read low; 550 tested, 3% active; in the data active = activity change below about -38%, passing the limit was not always enough
An asterisk follows results filed as active; ? = inconclusive; . = not tested or not shown. The list is not random: actives were taken first. Their share in the collection is about 3%.

SMILES	MITF TRPM1 HTS	esBAF inh	Glyco luc inh	Wnt bcat act	Vif imaging	PfHsp90 set2	esBAF Ring1 qPCR	esBAF Fgf4 qPCR	Bmi1 derepress	A549 cytotox	HepG2 tox SP	HEK293 tox SP
O=C(NCC[C@@H]1CC[C@H](NC(=O)C2CCCCC2)[C@@H](CO)O1)c1cnccn1	.	0	.	.	.	.	.	.	.	.	.	.
COC(=O)c1c(-c2ccc(SC)cc2)sc2ccc(OC)cc12	68	99*	-1	58*	-4	-6	1.3	0.83	1.9	6	4	-5
CN(Cc1nccn1C)C(=O)c1ccc2nc(Cc3ccccc3F)oc2c1	63	65*	0	15	-3	14	0.78	0.85	1.5	-16	-47	-26
COc1ccc(C)c2sc(=NC(=O)c3cccc(N4C(=O)CCC4=O)c3)n(C)c12	55	76*	2	0	-3	-2	1.5	0.98	1.6	-9	-19	2
COc1ccc(C(=O)N/N=C/c2ccccc2C(=O)O)cc1OC	1	3	2	0	4	-14	.	.	.	.	.	.
C=CCN(C(=O)CC(NC(C)=O)c1ccccc1)c1nc(-c2ccc(S(C)(=O)=O)cc2)cs1 (stereo unspecified)	48	78*	-7	5	-2	-1	0.94	1.2	1.1	-12	-11	-18
O=C(NCc1ccccc1)c1cc2ccccc2o1	12	22	-1	.	4	-12	.	.	.	.	.	.
O=C(Nc1ccc(-c2cnco2)cc1)c1ccc(F)cc1F	42	63*	2	39*	5	-12	1.1*	0.97	0.78	-2	-42	2
CSc1ccccc1C(=O)N1CCC(CCC(=O)NCc2ccc(F)cc2)CC1	-2	.	4	0	.	9	.	.	.	.	.	.
COC(CNc1ncnc2sc(-c3ccccc3)cc12)OC	21	22	-2	1	0	-18	.	.	.	.	.	.
CCN(CC)c1ccc(/C=N/NC(=O)Cc2cccs2)cc1	4	.	4	1	-2	-8	.	.	.	.	.	.
O=C(NCc1ccco1)C(c1cccnc1)N(C(=O)Cn1nnc2ccccc21)c1ccccc1 (stereo unspecified)	-2	5	0	0	22	-3	.	.	.	.	.	.
Cc1cc(OCCCCN2C(=O)NC(C)(C)C2=O)cc(C)c1Cl	8	-1	0	-6	1	-33	.	.	.	.	.	.
COc1ccc(NC2CCCN(C(=O)CSc3ccncc3)C2)cc1 (stereo unspecified)	-2	-7	6	1	-9	4	.	.	.	.	.	.
O=C(Nc1ccc(Cl)c(Cl)c1)Nc1ccccc1O	.	74*	-4	10	9	13	1.7	?	1.7	5	-5	4
Cc1sc2c(c1C)CN(C(C)(C)C)CN2C(=O)c1ccccc1	1	66*	-6	.	-10	6	1.2	0.92	1.4	8	0	0
O=C(Nc1ccc(F)cc1F)NC1CCCCCCC1	65	63*	-3	14	1	3	1	0.83	1.8	-7	-51*	-16
COc1ccc(C2c3cc(OC)c(OC)cc3CCN2C(=O)c2ccccc2)cc1OC (stereo unspecified)	-10	-5	0	-3	9	10	.	.	.	.	.	.
O=C(c1cccs1)N(C(=O)c1cccs1)c1ccc(Br)cn1	30	65*	9	56*	-9	-8	0.73	0.97	1.6	-9	-37	-6
CC(=O)c1cccc(OCc2cc(C(=O)NCCC3=CCCCC3)no2)c1	72	83*	-7	?	-3	-110	1	1.1	0.94	-12	-19	-8
Nc1cc(OCc2ccccc2)ccc1OCc1ccccc1	62	83*	0	-3	-1	-8	1.1	?	1.6	-15	-17	-10
O=C(Nc1cccc(O)c1)c1ccc(Br)cc1	71	57*	-6	.	.	2	1	1.1	1.3	-7	-11	-18
Cc1ccc(/C=C(/NC(=O)c2ccccc2)C(=O)NCCc2c[nH]c3ccccc23)o1	0	2	2	-4	-3	-2	.	.	.	.	.	.
CC(C)OC(=S)N/C(=N\S(=O)(=O)c1ccccc1)c1ccccc1	2	-2	3	.	-2	.	.	.	.	.	.	.
CC(C)c1ccc(NC(=O)CSc2nc(-c3ccccc3F)nc3nc[nH]c23)cc1	-6	.	2	-7	7	-13	.	.	.	.	.	.
C[C@@H]1CN([C@@H](C)CO)C(=O)Cc2cc(NS(=O)(=O)c3cn(C)cn3)ccc2O[C@H]1CN(C)S(=O)(=O)c1cccs1	.	-2	.	.	.	.	.	.	.	.	.	.
CC(C)NC(=O)N(C)C[C@H]1Oc2ccc(NC(=O)Nc3cccc4ccccc34)cc2CC(=O)N([C@H](C)CO)C[C@@H]1C	.	0	.	.	.	.	.	.	.	.	.	.
Cc1ccc(CNC(=O)C2CCC(=O)N(CCc3ccc(Cl)cc3)C2)cc1 (stereo unspecified)	75	56*	-1	8	-5	-3	1.2	0.93	1.7	-5	3	2
